Shown are actives, neighbours in structure and some others; about 27% of the full set was active somewhere.
Cav32 inh – human Cav3.2 channel inhibition, primary screen; Cav3.2-expressing cells, Fluo-4 calcium fluorescence FDSS; hits give low values; O95180; AID 449739; B-score at 10 µM; 100,000 compounds, 4% hits;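 active = single-dose well whose peak fluorescence ratio is a statistical outlier from its plate by either plate-standardised score or position-corrected B-score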
CYP2C19 activ – cytochrome P450 2C19 (human) activation; P33261; recombinant CYP2C19, luciferin-H EGE luminescence; hits give high values; 0 = fully inhibited enzyme, 1 = untreated enzyme; activation factor at 5 µM; 96,000 tested, under 10 active;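 active = activation factor of at least 2 at 5 µM in the primary screen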;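 note: 0 = wells with 2.5 mM tranylcypromine and 1 = vehicle-only wells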
Target sequence (P33261 whole entry, looked up): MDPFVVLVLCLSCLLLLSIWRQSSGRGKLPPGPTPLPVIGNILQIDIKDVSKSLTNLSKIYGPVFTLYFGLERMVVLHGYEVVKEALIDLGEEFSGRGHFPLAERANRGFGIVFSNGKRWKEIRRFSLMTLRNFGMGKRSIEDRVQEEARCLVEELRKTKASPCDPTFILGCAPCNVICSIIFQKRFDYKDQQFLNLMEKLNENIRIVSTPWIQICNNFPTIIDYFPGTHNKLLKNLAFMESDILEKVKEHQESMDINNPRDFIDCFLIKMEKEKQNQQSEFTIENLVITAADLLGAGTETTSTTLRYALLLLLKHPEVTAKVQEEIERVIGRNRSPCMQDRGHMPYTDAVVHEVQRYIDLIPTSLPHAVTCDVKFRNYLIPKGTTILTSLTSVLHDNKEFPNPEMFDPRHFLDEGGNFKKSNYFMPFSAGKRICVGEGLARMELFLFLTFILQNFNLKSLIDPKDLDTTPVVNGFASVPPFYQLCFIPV
CYP2C19 inh – blocks human cytochrome P450 2C19. P33261. CYP2C19 Supersomes, luciferin-H EGE luminescence, 30 min. inhibition, % at 5 µM. 96,000 compounds, 21% hits. AID 778;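 active = CYP2C19 inhibition above a set limit at 5 µM in the primary screen, cut at about 50% in these data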;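 note: plate controls were negative control wells for no effect and 2.5 mM tranylcypromine positive control for full effect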
CYP2C9 inhib – inhibitors of human CYP2C9; P11712; CYP2C9 Supersomes, luciferin-H conversion, luminescence; inhibition, % at 5 µM; 96,000 compounds, 20% hits;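 active = blocking of liver enzyme CYP2C9 beyond about 50% at 5 µM, limit read from the data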
CYP2C9 act – increases human cytochrome P450 2C9 activity | AID 1024 | P11712 | activation factor at 5 µM | recombinant CYP2C9, luciferin-H conversion, luminescence; hits give high values; factor 1 = untreated enzyme, 0 = blocked | 96,000 compounds, 1.4% hits;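 active = activation factor of 2 or more for CYP2C9 at a 5 µM dose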;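 note: 0 = sulfaphenazole-blocked wells and 1 = vehicle-only wells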
* = called active by the depositor.

O=C(NC1(C(F)(F)F)C(=O)Nc2c1c(=O)[nH]c(=O)n2Cc1ccco1)C1CCCCC1 (stereo not given) was read as Cav32 inh -1.3, CYP2C19 activ 1.1, CYP2C19 inh -12, CYP2C9 inhib -7 and CYP2C9 act 1.1.
Screening CC(C)NS(=O)(=O)c1ccc(OCC(=O)N(C)Cc2ccccc2)cc1 returned Cav32 inh 0.65, CYP2C19 activ 0.5, CYP2C19 inh 51*, CYP2C9 inhib 34 and CYP2C9 act 0.7.
CCCCCCSc1nc(O)c(C2OC(=O)c3c2ccc(OC)c3OC)c(=O)n1-c1ccccc1 (stereo not given) was read as Cav32 inh -0.84, CYP2C19 activ 0.9, CYP2C19 inh 10, CYP2C9 inhib 39 and CYP2C9 act 0.6.
O=S1(=O)CCOC[C@H](Cc2ccccc2)N1Cc1ccccc1F was read as Cav32 inh -0.12.
Cn1cc(C(=O)c2ccccc2)cc1-c1nc2ccccc2n1C was read as Cav32 inh -0.22, CYP2C19 activ 0.2, CYP2C19 inh 83*, CYP2C9 inhib 73* and CYP2C9 act 0.3.
For O=C1N[C@@H](Cc2cn(S(=O)(=O)c3ccc([N+](=O)[O-])cc3)c3ccccc23)C(=O)N[C@H]1Cc1ccccc1 the results were Cav32 inh -1.9.
`NCCCCCc1nnc(SCc2cccc(Cl)c2)o1` gave Cav32 inh -0.86, CYP2C19 activ 0.4, CYP2C19 inh 65*, CYP2C9 inhib 32 and CYP2C9 act 0.7.
Screening COC(=O)c1ccc(OCC(=O)c2ccc(O)cc2O)cc1 returned Cav32 inh 0.031, CYP2C19 activ 0.6, CYP2C19 inh 38, CYP2C9 inhib 19 and CYP2C9 act 0.8.
`COc1ccc(C(=O)NC2CCN(C(=S)Nc3cccc(C)c3C)CC2)cc1` gave CYP2C19 activ 1.1, CYP2C19 inh -8, CYP2C9 inhib -13 and CYP2C9 act 1.1.
Screening O=C1CSC(c2ccccc2)N1CC12CC3CC(CC(O)(C3)C1)C2 (stereo not given) returned Cav32 inh 0.042, CYP2C19 activ 0.8, CYP2C19 inh 24, CYP2C9 inhib -12 and CYP2C9 act 1.1.
CN1C(=O)c2ccccc2C(C(=O)NCC2CCCO2)C1c1c[nH]c2ccccc12 (stereo not given) was read as Cav32 inh 0.2, CYP2C19 activ 1.2, CYP2C19 inh -20, CYP2C9 inhib -22 and CYP2C9 act 1.2.
CC1(C)N=C(N)NC(Nc2ccccc2)=N1 was read as Cav32 inh 0.064.
Screening CCCCOc1ccccc1NC(=O)c1ccc(=O)[nH]c1 returned Cav32 inh 1, CYP2C19 activ 1.1, CYP2C19 inh -7, CYP2C9 inhib -9 and CYP2C9 act 1.1.
Screening COc1ccc(OC)c(CNCCNC(=O)c2ccco2)c1 returned Cav32 inh 0.42, CYP2C19 activ 0.3, CYP2C19 inh 73*, CYP2C9 inhib 13 and CYP2C9 act 0.9.
For CN1CCN(CC#CC2(O)CCCCC2)CC1 the results were Cav32 inh 0.3, CYP2C19 activ 1.1, CYP2C19 inh -6, CYP2C9 inhib -10 and CYP2C9 act 1.1.
CCOc1ccc2c(c1)C(c1ccc(C)cc1)=NNC(c1ccc(OC)cc1)=N2 was read as Cav32 inh -1.2, CYP2C19 activ 0.8, CYP2C19 inh 19, CYP2C9 inhib 40 and CYP2C9 act 0.6.
Screening CC(=O)C1=C(C)NC(SCC(=O)c2ccccc2)=C(C#N)C1CC(C)C (stereo not given) returned Cav32 inh -1.1, CYP2C19 activ 0.6, CYP2C19 inh 42, CYP2C9 inhib 59* and CYP2C9 act 0.4.
S=C(NN=C1C2CC3CC(C2)CC1C3)Nc1ccccc1 was read as Cav32 inh -0.81, CYP2C19 activ 0.9, CYP2C19 inh 7, CYP2C9 inhib 3 and CYP2C9 act 1.
For Cc1nc(CCNS(=O)(=O)c2cccs2)cs1 the results were Cav32 inh -0.051, CYP2C19 activ 0.7, CYP2C19 inh 34, CYP2C9 inhib -12 and CYP2C9 act 1.1.
For CC1CCCC(NC(=O)C2CCCN2S(=O)(=O)c2cccc3nsnc23)C1C (stereo not given) the results were Cav32 inh 0.34, CYP2C19 activ 0.1, CYP2C19 inh 87*, CYP2C9 inhib 57* and CYP2C9 act 0.4.
Cc1onc(-c2ccccc2)c1C(=O)N1CCN(S(=O)(=O)c2ccc3c(c2)OCCO3)CC1 was read as Cav32 inh 1.2, CYP2C19 activ 0.3, CYP2C19 inh 74*, CYP2C9 inhib 41 and CYP2C9 act 0.6.
`CCc1ccccc1NC(=O)C1NC(=O)CC1c1ccccc1` (stereo not given) gave Cav32 inh -0.17, CYP2C19 activ 0.8, CYP2C19 inh 22, CYP2C9 inhib -11 and CYP2C9 act 1.1.
For O=C(CN1C(=O)c2cccc3cccc(c23)C1=O)N1CCCCCC1 the results were Cav32 inh 0.0029, CYP2C19 activ 1.1, CYP2C19 inh -9, CYP2C9 inhib -4 and CYP2C9 act 1.
C/C(CC(=O)Nc1ccccc1[N+](=O)[O-])=N\NC(=O)COc1ccccc1C was read as Cav32 inh 0.19, CYP2C19 activ 0.7, CYP2C19 inh 26, CYP2C9 inhib -1 and CYP2C9 act 1.
Screening CCN(CCNC(=O)Nc1ccc(Cl)cc1)c1ccccc1 returned Cav32 inh -2.1, CYP2C19 activ 0.4, CYP2C19 inh 59*, CYP2C9 inhib 26 and CYP2C9 act 0.7.
`COc1cccc(N2C(=O)Nc3ccccc3C2(O)C(=O)NCc2ccc3c(c2)OCO3)c1` (stereo not given) gave Cav32 inh -0.76, CYP2C19 activ 0.4, CYP2C19 inh 61*, CYP2C9 inhib 9 and CYP2C9 act 0.9.
Screening O=C(COC(=O)CCNS(=O)(=O)c1ccc2c(c1)OCCO2)NC1CCCc2ccccc21 (stereo not given) returned Cav32 inh -0.57, CYP2C19 activ 0.4, CYP2C19 inh 62*, CYP2C9 inhib -18 and CYP2C9 act 1.2.
Screening COc1cccc(C2CC(c3ccccc3Cl)Nc3nc(N)nn32)c1 (stereo not given) returned Cav32 inh -0.24.
`CCOC(=O)C(/C=C(\C#N)C(=O)OCC)=C(/N)N1CCN(c2c(C)cccc2C)CC1` gave Cav32 inh 1.2, CYP2C19 activ 0.8, CYP2C19 inh 16, CYP2C9 inhib -10 and CYP2C9 act 1.1.
O=C1Nc2ccc(NS(=O)(=O)c3cccs3)c3cccc1c23 was read as CYP2C19 activ 0.1, CYP2C19 inh 89*, CYP2C9 inhib 89* and CYP2C9 act 0.1.
COc1cccc(NC(=O)C(=O)N/N=C/c2cc(C)n(-c3ccc(Cl)c(Cl)c3)c2C)c1 was read as Cav32 inh -5.6*, CYP2C19 activ 0.4, CYP2C19 inh 57*, CYP2C9 inhib 30 and CYP2C9 act 0.7.
Screening O=C(CSc1nc(-c2ccco2)cc(C(F)(F)F)n1)Nc1ccccc1C(F)(F)F returned Cav32 inh -0.27.
`COC(=O)c1c(C)oc2c1cc(NS(=O)(=O)c1cccs1)c1ccccc12` gave Cav32 inh -0.039, CYP2C19 activ 0.1, CYP2C19 inh 92*, CYP2C9 inhib 95* and CYP2C9 act 0.1.

Screening results (PubChem BioAssay)
